A number with no mark means an inactive call.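 Rule for the calls: active = RAM network inhibition above 8.4% in each of two replicates, 3 SD over the compound average; inconclusive = above 8.4% inhibition in only one replicate; inactive = 8.4% inhibition or less in each replicate.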
test: RAM signaling pathway blockade in yeast – S. cerevisiae, Pdr1DBD-CYC8 efflux-inhibited sensitized strain, primary screen (AID 1298);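 note: 0% = DMSO untreated cells without growth and 100% = 10 µM 1-NA-PP1 full growth; higher means more yeast growth rescued from 5-FOA killing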; details: S. cerevisiae cbk1-as DSE1-URA3 strain, 5-FOA growth OD615, 2 d; at 50 µM; stronger effect = higher value

| Structure (SMILES) | RAM network inhibition [%] |
| --- | --- |
| CCCCn1c(CNC(=O)c2cccs2)nc2ccccc21 | -1.56 |
| COC(=O)C1=C(C)NC(=O)CC1c1cccc(Cl)c1Cl (configuration not stated) | 1.05 |
| Cn1c(Cn2c(=O)sc3ccccc32)nnc1SCC(=O)NCCc1ccccc1 | 3.42 |
| Cc1ccccc1S(=O)(=O)Cc1ccc(C(=O)N2CCN(C3CCCCC3)CC2)o1 | 4.62 |
| Cn1c(C(=O)NC2CCCCC2)cc2c(=O)n(C)c3ccccc3c21 | 4.6 |
| O=c1oc(-c2cccs2)nc2sc3c(c12)CCCCC3 | 4.13 |
| CN(C)C(=O)N1CCC(C(=O)NCc2ccc(F)cc2)CC1 | 5.08 |
| Cc1cc(Nc2c(C)cccc2C)n2nc(C)nc2n1 | 0.16 |
| O=C1CC(Nc2ccc(N3CCOCC3)cc2)C(=O)N1c1ccccc1F (configuration not stated) | 5.38 |
| COc1cc(NC(=O)c2cc(C(C)C)on2)cc(OC)c1OC | -0.99 |
| CN(C)CCNC(=O)c1ccc2c(c1)N(Cc1ccc(F)cc1)CCS2 | 0.57 |
| c1ccc2c(c1)nc1n2CCN1CCNC1CCCCC1 | 1.2 |
| COC(=O)c1ccsc1NC(=O)C1=COCCO1 | 2.35 |
| c1coc(-c2nc(-c3ccco3)c(-c3ccco3)nc2-c2ccco2)c1 | 0.57 |
| COc1cc2c(cc1OC)CN(C(=O)C(C)(C)C)CC2 | -0.98 |
| CCOCN(C(=O)Cn1c(CO)nc2ccccc21)c1c(C)cccc1CC | 7.56 |
| CC(C)OC(=O)c1nnc(Cc2ccc(F)cc2)o1 | 7.85 |
